In all, about 220,000 compounds went through this assay and about 530 (0.24%) were called active. No stated cut-off is given here; in the data, active means inhibition above about 13%; inconclusive means no clear call, values can overlap the other calls; inactive means below that. The entries come from a sample that favours actives as a whole. Results with a measured potency or affinity are listed apart.

Chain of Bifunctional protein GlmU (Mycobacterium tuberculosis (strain ATCC 25618 / H37Rv)) (P9WMN3 whole entry, looked up): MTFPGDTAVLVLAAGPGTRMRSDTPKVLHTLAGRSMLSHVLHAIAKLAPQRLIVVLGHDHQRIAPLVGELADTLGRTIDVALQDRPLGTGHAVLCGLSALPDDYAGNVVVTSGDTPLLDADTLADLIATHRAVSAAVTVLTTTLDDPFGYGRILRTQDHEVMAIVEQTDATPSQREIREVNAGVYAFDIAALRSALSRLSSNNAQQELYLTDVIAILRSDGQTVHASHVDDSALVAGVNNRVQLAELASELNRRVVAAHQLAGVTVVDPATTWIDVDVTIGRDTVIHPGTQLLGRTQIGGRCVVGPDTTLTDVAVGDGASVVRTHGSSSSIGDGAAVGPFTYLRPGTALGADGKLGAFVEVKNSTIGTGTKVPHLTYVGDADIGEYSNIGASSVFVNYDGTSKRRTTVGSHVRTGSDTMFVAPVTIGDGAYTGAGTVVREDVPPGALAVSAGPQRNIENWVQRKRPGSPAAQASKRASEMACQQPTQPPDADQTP

The assay has as its target Bifunctional protein GlmU (Mycobacterium tuberculosis (strain ATCC 25618 / H37Rv)) (UniProt P9WMN3). Description: inhibition of mycobacterial GlmU enzyme – biochemical, glucosamine-1-phosphate acetyltransferase (AID 1376).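 Further: 0% = complete reaction with vehicle and 100% = reaction without substrate.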 Conditions: M. tuberculosis GlmU acetyltransferase enzyme assay; hits give high values;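 tested at 30 µM in the primary screen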.
For orientation: inhibition means the relative decrease from the control value, in per cent. As for `Cc1ccc(N2C(=O)NC(=O)/C(=C\c3ccc([N+](=O)[O-])o3)C2=O)cc1`, the inhibition was 12.4% (inactive).
To `COc1ccccc1C1=NNC(=NCc2ccccc2)SC1` belongs -1.42% (inactive); to `CC(C)(C)N1C(=O)c2ccccc2NC(=O)N1Cc1ccccc1`, -6.09% (inactive).
To `Cc1cc(C)nc(Sc2ccc(/C=C(\C#N)C(N)=O)o2)n1` belongs 3.14% (inactive).
To `CCOc1ccc(/C=C2/SC(=O)NC2=S)cc1` belongs -3.11% (inactive); to `Cc1cc(C)cc(C(=O)N2CCN=C2c2ccccc2)c1`, 13.7% (active).
Regarding `CNc1ccc(Br)cc(C(=O)/C=C/c2cccc(Cl)c2Cl)c1=O`, the inhibition is 13% (active).
To `Cc1cccc(N2C(=O)C(O)=C(C(=O)c3cccs3)C2c2ccc(Cl)cc2)n1` (centres undefined) belongs 3.09% (inactive).
Take `CCN(CC)S(=O)(=O)c1ccc(NC(=O)COC(=O)c2ccc(-n3nc(C)cc3C)cc2)cc1`: the inhibition was 2.95% (inactive).
The value for `COc1ccc(C(=O)OCC(=O)Nc2cc(S(=O)(=O)N3CCOCC3)ccc2N2CCCC2)cc1` was 0.15% (inactive).
The value for `COc1ccc(C(=O)NC(Oc2ccccc2)C(Cl)(Cl)Cl)cc1` (centres undefined) was 46.8% (active); that for `O=C1CC(NCc2ccccc2)C(=O)N1c1ccc(F)cc1` (centres undefined) was -3.58% (inactive); that for `CC(C)CNC(C)C(=O)Nc1ccc(S(N)(=O)=O)cc1` (centres undefined) was -3.38% (inactive).
The value for `COc1ccc([N+](=O)[O-])c(S(=O)(=O)c2ccc(Cl)cc2)n1` was 13.8% (active).
With `COc1ccc(-c2c3c(=O)n(C)c(=O)n(C)c3cn2-c2ccc(O)cc2)cc1`, the inhibition is -0.66% (inactive).
In the case of `CN(C)S(=O)(=O)c1cccc(NC(=O)NCCCl)c1`, the inhibition was 8% (inactive).
To `CC(=O)NCc1c(Cl)cccc1-n1cccc1` belongs -2.69% (inactive).
As for `Cc1ccc(-n2c(Cc3ccccc3)nnc2SCC(=O)NNC(=O)Cc2ccccc2)cc1`, the inhibition was 2.04% (inactive).
The value for `COc1ccc(Br)cc1S(=O)(=O)N1CCOCC1` was -4.63% (inactive); that for `Cc1ccccc1NS(=O)(=O)c1ccc2c(c1)NC(=O)CO2` was 13.3% (active); that for `O=C1c2cccnc2C(=O)N1C1CCCCC1` was 6.11% (inactive).
To `O=C(NCCCN1CCOCC1)c1sc2cc(F)ccc2c1Cl` belongs -2.73% (inactive).
The value for `COC(=O)CNC(=O)C1Nc2ccccc2C2C=CCC12` (centres undefined) was 3.22% (inactive).
In the case of `Cc1cccc(NC(=S)NNC(=O)c2csc3c2CCCC3)c1`, the inhibition is 13% (active).
The value for `O=C1S/C(=C\C=C\c2ccco2)C(=O)N1c1ccc(O)cc1` was 11.9% (inactive).
The value for `O=C(O)c1ccc(C(=O)O)c(C(=O)c2ccccc2)c1` was 1.74% (inactive); that for `c1ccc2oc(NC3=NCN(C4CCCCC4)CN3)nc2c1` was 0.06% (inactive).
The value for `O=C(O)c1cccc(Cn2c(Cl)c(/C=N/NC(=O)c3ccccc3)sc2=O)c1` was 1.79% (inactive); that for `CN(CC(=O)Nc1cccc(F)c1)C(=O)CCCc1cccs1` was -1.08% (inactive).
In the case of `CCC(OC(=O)CC1Sc2ccccc2NC1=O)C(=O)NCC1CCCO1` (centres undefined), the inhibition is -4.76% (inactive).
With `CC(C)C1Oc2cc3oc(=O)ccc3cc2C1=O` (centres undefined), the inhibition was 0.4% (inactive).
To `COc1ccc(OCCC(=O)OCC(=O)NCCC2=CCCCC2)cc1` belongs -0.76% (inactive); to `CCOc1cc(/C=C2/SC(=S)NC2=O)ccc1OC(=O)c1ccco1`, 1.76% (inactive); to `Cc1ccc(-c2nnn(CC(=O)N(Cc3ccco3)C(C(=O)NC(C)(C)C)c3ccncc3)n2)o1` (centres undefined), 6.52% (inactive).
The value for `COc1ccc(CNC(=O)Nc2ccc3c(c2)N(C)C(=O)CS3)cc1` was -4.33% (inactive); that for `Cc1ccc(C[n+]2cccc(-c3ccccc3)c2)c(C)c1` was -2.52% (inactive).
`Cc1ccc(N(CC(=O)N/N=C/c2cc(C)n(-c3ccccc3)c2C)S(C)(=O)=O)c(C)c1`: the inhibition was 1.57% (inactive).
To `C#CCOc1ccc2c(C)cc(=O)oc2c1` belongs 13.2% (active).
To `CCCc1ccc(C(=O)NNc2cc(Cl)ccc2Cl)cc1` belongs 2.48% (inactive); to `CCN(C(=O)CN1CCN(S(=O)(=O)c2ccccc2C(F)(F)F)CC1)c1c(N)n(Cc2ccccc2)c(=O)[nH]c1=O`, -6.69% (inactive).
To `CC(=O)c1cccc(NC(=O)C2CCCC2)c1` belongs 1.98% (inactive).
With `O=C(CSc1nc2ccccc2o1)N1CCN(S(=O)(=O)c2ccc3ccccc3c2)CC1`, the inhibition is -1.93% (inactive).
The value for `O=c1[nH]c(/C=C\c2cccs2)nc(O)c1[N+](=O)[O-]` was 2.4% (inactive); that for `CNc1c([N+](=O)[O-])cnn1-c1ccc(C)cc1` was 5.02% (inactive).
The value for `Cc1ccnc(NC(=O)c2ccc3c(c2)S(=O)(=O)c2ccccc2C3=O)c1` was 1.48% (inactive).
For `O=C(O)c1cc2nccc(-c3ccco3)n2n1`, the inhibition is 3.14% (inactive).
To `C/C(=C\c1ccccc1)CN1CCN(c2ccccc2)CC1` belongs 2.64% (inactive).
The value for `Cc1nn(-c2ccccc2)c(=S)c2ccccc12` was -0.11% (inactive); that for `Clc1nssc1=Nc1ccccc1` was 14.6% (active); that for `O=C(NCc1ccc(F)cc1)C1CCCN(c2nc3ccsc3c(=O)s2)C1` (centres undefined) was 2.37% (inactive).
Regarding `O=C(c1ccccc1)N1CCN(Cc2c[nH]c3ccccc23)CC1`, the inhibition was -4.61% (inactive).
The value for `O=C(CCN1CCN(c2ccccc2)CC1)Nc1ccc(Cl)cc1` was 7.38% (inactive); that for `CCn1c(C)nc2cc(C(=O)N/N=C/c3cccc(O)c3O)ccc21` was -2.26% (inactive).
The value for `O=C(NCCCN1CCOCC1)c1sc2cc(Cl)ccc2c1Cl` was 4.82% (inactive).
With `Cc1ccc(N/C=C(/C#N)c2ccsc2)cc1`, the inhibition is 1.11% (inactive).
To `CCOc1ccc(/C=C(\C#N)C(=O)Nc2cccnc2)cc1` belongs -3.21% (inactive); to `Cc1occc1C(=O)N/N=C/c1ccccc1[N+](=O)[O-]`, -3.47% (inactive).
With `FC(F)(F)c1ccccc1NC(=S)N1CCN(Cc2ccc3c(c2)OCO3)CC1`, the inhibition was -0.82% (inactive).
To `Cc1nc(NC(=O)CCCC(=O)Nc2nc(C)c(C)s2)sc1C` belongs 13.9% (active); to `Cc1ccc(-c2nc(SCC(=O)NCC3CCCO3)c(-c3ccc(C)cc3)[nH]2)cc1` (centres undefined), -0.94% (inactive); to `OCCN1CCN(CC(O)C(F)(F)F)CC1` (centres undefined), 0.82% (inactive).
The value for `Cc1ccc2c(c1)sc1nc(=O)n(-c3ccccc3)c(=O)n12` was 4.71% (inactive); that for `Cc1ccc(-c2nc3ccccc3s2)cc1NC(=S)NC(=O)/C=C/c1ccco1` was 3.24% (inactive); that for `CCCC(=O)NNc1cc(=O)c2c(=O)n(C)c(=O)n(C)c2[nH]1` was -0.71% (inactive).
The value for `Cc1cccc(C)c1N1CCN(C(=O)N2CCOCC2)CC1` was 1.63% (inactive); that for `Cc1ccc(O)c(CO)n1` was 15% (active).
As for `CCOC(=O)C1=C(C)Nc2nc3ccccc3n2C1c1ccc(O)cc1` (centres undefined), the inhibition was 6.95% (inactive).
On to `Cc1cc(C)c(S(=O)(=O)Nn2cnnc2)c(C)c1`, for which the inhibition is -3.71% (inactive).
Regarding `O=C(NCc1cccs1)c1csc2c1CCCCC2`, the inhibition was 1.69% (inactive).
For the molecule `CCOC(=O)c1cnc2c(-c3ccc(Cl)cc3)c(C)nn2c1N`, the inhibition was -0.25% (inactive).
To `Cc1nnc(Sc2cc(NCCO)c([N+](=O)[O-])c3nonc23)s1` belongs 1.7% (inactive).
The value for `CC1=C/C(=N\OS(=O)(=O)c2ccccc2)C(C)=CC1=O` was 10.7% (inactive).
To `CCOC(=O)N1CCN(CC(=O)N2c3ccccc3CCc3ccccc32)CC1` belongs -2.37% (inactive); to `O=C1NC(=O)/C(=C\c2ccc(O)cc2O)S1`, 12.9% (active); to `Nc1c(C(=O)Nc2ccccc2)sc2nc3c(c(-c4ccco4)c12)CCC3`, -1.21% (inactive).
As for `CCS(=O)(=O)Nc1ccc(-c2nc3cccnc3s2)cc1`, the inhibition was 0.1% (inactive).
To `Cn1cccc1/C=C1/C(=O)NC(=O)N(Cc2ccccc2)C1=O` belongs -0.82% (inactive); to `O=C1S/C(=C\C=C\c2ccco2)C(=O)N1c1ccccc1`, 6.89% (inactive); to `O=C1NC(=O)/C(=C/c2ccc(O)cc2)S1`, 2.35% (inactive).
To `CCCCn1c(SCC(=O)NCc2ccccc2)nc2ccc(N3CCOCC3)cc2c1=O` belongs 14.2% (active); to `O=c1[nH][nH]cc1C=Nc1ccccc1O`, -0.91% (inactive).
The value for `O=C(Nc1ccc(N2CCN(C(=O)c3cccs3)CC2)cc1)c1cccnc1` was -0.33% (inactive).
In the case of `O=C1CCCN1c1cc(Cl)cc(Cl)c1`, the inhibition is 0.87% (inactive).
The value for `CCc1cc2c(SCC(=O)O)ncnc2s1` was -4.14% (inactive).
The value for `COc1ccc(C(Nc2ccc(S(=O)(=O)NCC3CCCO3)cc2)C(=O)NC(C)(C)C)cc1OC` (centres undefined) was -2.66% (inactive); that for `CC1=C(C#N)C(=O)N(C2CCS(=O)(=O)C2)C(=O)/C1=C\c1ccc(C)o1` (centres undefined) was 5.88% (inactive); that for `COc1cccc(/C=N/n2c(-c3ccco3)nc3ccccc3c2=O)c1OC` was -2.22% (inactive).
The value for `Cc1cc(C)c(C#N)c(SCC(=O)c2ccc(Cl)cc2Cl)n1` was 14.2% (active); that for `O=C(CC1Sc2ccccc2NC1=O)Nc1cccc(-c2nnc3n2CCCCC3)c1` (centres undefined) was 14.3% (active); that for `Cn1c(SCC(=O)c2ccc3c(c2)NC(=O)CO3)nc2ccccc21` was -5.28% (inactive).
For `O=C(N/N=C/c1ccc([N+](=O)[O-])o1)c1cc2c(ccc3ccccc32)o1`, the inhibition was -4.6% (inactive).
To `Cc1c(O)c2ccccc2oc1=O` belongs 1.82% (inactive); to `CCc1ccccc1NC(=O)c1ccc(CN2CCC(Cc3ccccc3)CC2)cc1`, 3.49% (inactive).
Turning to `COc1ccc(C(=O)CSc2nnc(-c3ccco3)c(-c3ccco3)n2)cc1`, the inhibition is 12.8% (active).

Source of the values: PubChem BioAssay AID1376 (SRMLSC, 2008).
